Test [1] is described as follows: A549 cell viability effects, profiling panel, calcein-AM fluorescence, 48 h, basal (AID 1162). As to conditions: higher = more signal.
Test [2] is described as follows: adipocyte viability effects, profiling panel, cell-based, 3T3-L1 adipocytes, calcein-AM fluorescence, 48 h, basal (AID 1163). As to conditions: 3T3-L1 adipocytes viability, higher = more signal.
Test [3] can be described thus: HepG2 cell viability effects, profiling panel, calcein-AM fluorescence, 48 h, basal (AID 1164). As to conditions: higher = more signal.
Test [4] can be described thus: MM1S cell viability effects, profiling panel, calcein-AM fluorescence, 48 h, basal (AID 1165).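 Note: viability of MM1S multiple myeloma cells under basal unstimulated conditions.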 As to conditions: higher = more signal.
Test [5] in a line: basal RPMI8226 viability, no added stimulus, profiling panel, cell-based, calcein-AM fluorescence, 48 h, PK04 Diversity Set (AID 1166).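 Note: cells grown under basal conditions without added stimulus.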 As to conditions: RPMI8226 myeloma viability, higher = more signal.
Test [6] in a line: basal HepG2 mitochondrial membrane potential changes, profiling panel, cell-based, JC-1 fluorescence, 24 h, 100 nL compound (AID 1167). As to conditions: higher = more signal.
Test [7] can be described thus: basal 3T3-L1 adipocyte mitochondrial potential changes, profiling panel, cell-based, JC-1 fluorescence, 3T3-L1 adipocytes, 24 h, 100 nL compound (AID 1168). As to conditions: JC-1 mitochondrial fluorescence, higher = more signal, called active from +8 up or from −8 down.
Test [8] can be described thus: basal RPMI8226 mitochondrial membrane potential changes, profiling panel, cell-based, JC-1 fluorescence, 24 h, 100 nL compound (AID 1169). As to conditions: RPMI8226 myeloma, JC-1 mitochondrial potential fluorescence, higher = more signal.
The nature of test [9]: basal MM1S mitochondrial membrane potential changes, profiling panel, cell-based, JC-1 fluorescence, 24 h, 100 nL compound (AID 1170). As to conditions: higher = more signal.
A short description of test [10]: A549 lung cancer cell viability effects, profiling panel, resazurin fluorescence, 24 h, PK04 Diversity Set (AID 1171). As to conditions: higher = more signal, called active from +8 up or from −8 down. A general note: The colour change of resazurin is a common sign of viable cells or microbes.

The structures appear in SMILES notation. Activity calls are given as the source filed them.
Note: test concentration not given here.

As for `O=C1N(Cc2ccccc2)Cc2ccccc2[C@@H]2OC(c3ccc(OCCCO)cc3)=N[C@]12CCS(=O)(=O)c1ccccc1`, the z-score was 0.589 in test [1]; -1.46 in [2]; 0.151 in test [3]; -1.25 in [4]; -1.08 in test [5]; -0.565 in test [6]. For the same molecule, the z-score is 0.676 (inactive) in test [7], -1.14 in test [8], -0.156 in [9] and 0.403 (inactive) in test [10].
With `[N-]=[N+]=Nc1ccccc1C[C@]1(C(N)=O)N=C(c2ccc(OCCCO)cc2)O[C@H]1c1ccccc1N=[N+]=[N-]`, the z-score in [1] was -1.47; in test [2], 1.32; in [3], -1.84; in [4], -2.29; in test [5], -3.48; in test [6], -1.04. In addition, the z-score in test [7] is -0.981 (inactive); in [8], -1.21; in test [9], -0.825; in [10] it was -1.36 (inactive).
Regarding `O=C1O[C@@H](c2ccccc2)[C@@H](c2ccccc2)N2[C@@H](c3ccc(OCCO)cc3)[C@]3(C(=O)Nc4ccccc43)[C@@H](C(=O)O)[C@H]12`, the z-score in test [1] is -0.644; in test [2] it was 0.624; in [3], -0.888; in [4], 0.243; in [5], -0.146; in test [6] it was -1.36. The z-score was -0.174 (inactive) in test [7], -0.0788 in test [8], -1.13 in [9] and 0.225 (inactive) in test [10].
For the molecule `O=C1NC(=O)C2C1C=CC(C(O)c1cccc3ccccc13)N2Nc1ccc(Cl)cc1Cl` (stereo not given), the z-score is -2.6 in [1]; -0.132 in test [2]; -2.76 in test [3]; -3.71 in test [4]; -4.17 in test [5]; -4.07 in test [6]. In addition, the z-score in [7] is -1.1 (inactive); in test [8], -0.962; in test [9] it was -0.213; in test [10] it was -0.993 (inactive).
Take `CCCC[C@@H](O)C1=C(COc2ccccc2)C[C@H]2C(=O)N(C)C(=O)[C@H]2[C@H]1CO`: the z-score in test [1] was 0.683; in test [2], 0.0659; in test [3], 1.54; in [4], 0.196; in test [5] it was 0.131; in test [6], 1.11. Also, the z-score in [7] is 0.56 (inactive); in test [8], 0.547; in test [9], -2.03; in test [10], -0.703 (inactive).
Regarding `[N-]=[N+]=NCc1ccccc1C[C@@]1(C(=O)N2CCOCC2)N=C(c2ccc(OCCCO)cc2)O[C@@H]1c1ccccc1`, the z-score in [1] is -1.99; in [2], 1.69; in [3], -1.7; in test [4], -3.43; in [5] it was -4.4; in [6], -0.801. The z-score in [7] is 0.86 (inactive); in test [8] it was -1.25; in test [9] it was -1.12; in [10], -1.32 (inactive).
For the molecule `CCOC(=O)c1ccc(NC(=O)O[C@H]2[C@H](OC(=O)Nc3ccc4c(c3)OCO4)[C@@H](OC(=O)Nc3ccc4c(c3)OCO4)[C@@H](OC)O[C@@H]2CO)cc1`, the z-score in test [1] was -0.742; in test [2], 0.558; in test [3], -1.09; in [4] it was -1.05; in test [5], -0.141; in test [6], 0.305. The z-score is 0.463 (inactive) in test [7], -0.66 in test [8], -0.979 in test [9] and -0.214 (inactive) in test [10].
For `COCCOC(=O)N1C(=O)[C@@]2(c3cc(C#CC4=CCCCC4)ccc31)[C@H](C(N)=O)[C@H]1C(=O)O[C@H](c3ccccc3)[C@H](c3ccccc3)N1[C@@H]2c1ccccc1OCCO`, the z-score in test [1] is -2.23; in [2] it was 0.619; in test [3], -3.63; in test [4], -3.29; in test [5], -3.99; in test [6], -2.49. Moreover, the z-score in test [7] was 2.7 (inactive); in test [8], -0.819; in test [9], -1.6; in [10], -2.57 (inactive).
On to `COCCOC(=O)N1C(=O)[C@@]2(c3cc(C#CC4=CCCCC4)ccc31)[C@H](c1ccc(OCCO)cc1)N1[C@H](c3ccccc3)[C@H](c3ccccc3)OC(=O)[C@H]1[C@@H]2C(=O)NC[C@H](O)c1ccccc1`, for which the z-score was 0.148 in test [1]; 0.72 in test [2]; 0.688 in [3]; -1.54 in test [4]; -2.03 in test [5]; -0.9 in [6]. The z-score in test [7] is 0.758 (inactive); in test [8] it was -0.784; in test [9], -0.964; in test [10], 0.607 (inactive).
With `COCC1=C2[C@@H](CCc3ccccc3)OB(O)C[C@@H]2[C@@H]2C(=O)C=CC(=O)[C@@H]2C1`, the z-score in test [1] is 0.144; in [2] it was -0.147; in test [3] it was -0.165; in test [4], -3.4; in test [5], -3.63; in test [6], -3.14. Also, the z-score in [7] is -2.12 (inactive); in test [8], -0.654; in test [9], -2.55; in test [10], -0.648 (inactive).
Regarding `COc1ccc(C(O)C2C=CC3C(=O)N(c4ccccc4)C(=O)C3N2Nc2ccc([N+](=O)[O-])cc2)cc1` (stereo not given), the z-score was -0.27 in test [1]; -1.06 in [2]; 0.168 in test [3]; -0.495 in [4]; 0.0223 in [5]; -0.378 in test [6]. Also, the z-score is -1.52 (inactive) in test [7], 0.0302 in test [8], -0.909 in test [9] and 0.0404 (inactive) in test [10].
Consider `O=C1OCC=C[C@H]2OC34C=CCN(c5ccc(Cl)cc5)C(=O)[C@H]3N(CCO)C(=O)[C@@H]4[C@@H]12` (stereo not given in full), for which the z-score is 0.667 in test [1]; 0.0916 in [2]; 0.781 in test [3]; 0.0654 in test [4]; 0.714 in test [5]; -0.365 in [6]. For the same molecule, the z-score in test [7] is -0.803 (inactive); in [8], 0.0649; in test [9] it was 0.596; in test [10], -0.27 (inactive).
For `CC(C)[Si](C#CCCCC#N)(O[C@H](c1ccccc1)c1cn([C@H](CO)Cc2ccccc2)nn1)C(C)C`, the z-score in test [1] is 0.773; in test [2], -0.0379; in test [3] it was -0.0933; in [4] it was 0.172; in test [5] it was 0.231; in test [6], 0.0258. The z-score in [7] was -0.393 (inactive); in [8], 0.266; in [9], -1.47; in test [10], 0.723 (inactive).
As for `N#Cc1ccc(C(O)C2C=CC3C(=O)N(c4ccccc4)C(=O)C3N2Nc2ccccc2)cc1` (stereo not given), the z-score is -0.26 in [1]; 0.744 in test [2]; -0.638 in test [3]; 0.41 in [4]; -0.153 in test [5]; -0.651 in test [6]. Moreover, the z-score in [7] is 0.693 (inactive); in [8], 0.173; in [9] it was -0.482; in test [10] it was -1 (inactive).
`COc1ccc([Si](C)(C)[C@@H]2[C@@H](CC(=O)N(CCO)Cc3ccccc3)O[C@]3(C(=O)N(Cc4cccc(N5CCOC5=O)c4)c4ccccc43)[C@H]2C)cc1`: the z-score is -1.23 in [1]; 0.836 in test [2]; -1.64 in [3]; -2.66 in [4]; -3.51 in [5]; -0.0766 in test [6]. The z-score is 0.0933 (inactive) in test [7], -1.07 in test [8], -0.991 in test [9] and -2.25 (inactive) in test [10].

The values above are taken from PubChem BioAssay.
